Experimental data as given in PubChem BioAssay (Tox21).
Results filed as inconclusive are left out. A call without a number means that no potency is given here. Activity calls are given as the source filed them. Unless noted, calls come from the whole dose curve; as a rule, active = well fitted curve in the direction sought with a large enough effect in the repeat runs; inconclusive = weak or mixed curves; inactive = no such curve, though single readings can be large; an effect the other way counts as inactive or inconclusive.

Experiments:
[1] = qHTS assay to identify small molecule antagonists of the glucocorticoid receptor (GR) signaling pathway - cell viability counter screen (AID 720693); note: nearly all actives have a fitted effect of over 55% in size
[2] = qHTS assay for identifying genotoxic compounds that show differential cytotoxicity against isogenic chicken DT40 cell lines with known DNA damage response pathways - wild type cell line (AID 743012); note: nearly all actives have a fitted effect of over 60% in size; note: potency is the fitted concentration of half-maximal effect
How it was run: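 Quantitative HTS on parental DT40 cells: 40 h compound treatment at 37 C/5% CO2, with viability then determined by CellTiter-Glo luminescence. Values serve as the DNA repair-proficient reference for differential cytotoxicity.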

[3] = qHTS assay for identifying genotoxic compounds that show differential cytotoxicity against isogenic chicken DT40 cell lines with known DNA damage response pathways - Rev3 mutant cell line (AID 743014); note: nearly all actives have a fitted effect of over 55% in size; note: potency is the fitted concentration of half-maximal effect
[4] = qHTS assay for identifying genotoxic compounds that show differential cytotoxicity against isogenic chicken DT40 cell lines with known DNA damage response pathways - Rad54/Ku70 mutant cell line (AID 743015); note: nearly all actives have a fitted effect of over 60% in size; note: potency is the fitted concentration of half-maximal effect
[5] = qHTS assay to identify small molecule antagonists of the androgen receptor (AR) signaling pathway - cell viability counter screen (AID 743033; note: nearly all actives have a fitted effect of over 45% in size; note: potency is the fitted concentration of half-maximal effect)
[6] = qHTS assay to identify small molecule antagonists of the androgen receptor (AR) signaling pathway using the MDA cell line - cell viability counter screen (AID 743041; note: nearly all actives have a fitted effect of over 45% in size; note: potency is the fitted concentration of half-maximal effect)
How it was run: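 Cells were plated at 3,000 per well and left 5 h. Compounds in DMSO were then pinned in, followed by R1881. After 16 h at 37C, CellTiter-Fluor fluorescence gave viability.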

[7] = target: Androgen receptor (Homo sapiens) (UniProt P10275); experiment: qHTS assay to identify small molecule agonists of the androgen receptor (AR) signaling pathway using the MDA cell line (AID 743040; note: nearly all actives have a fitted effect of over 20% in size)
Androgen receptor (Homo sapiens), sequence (P10275 whole entry, looked up): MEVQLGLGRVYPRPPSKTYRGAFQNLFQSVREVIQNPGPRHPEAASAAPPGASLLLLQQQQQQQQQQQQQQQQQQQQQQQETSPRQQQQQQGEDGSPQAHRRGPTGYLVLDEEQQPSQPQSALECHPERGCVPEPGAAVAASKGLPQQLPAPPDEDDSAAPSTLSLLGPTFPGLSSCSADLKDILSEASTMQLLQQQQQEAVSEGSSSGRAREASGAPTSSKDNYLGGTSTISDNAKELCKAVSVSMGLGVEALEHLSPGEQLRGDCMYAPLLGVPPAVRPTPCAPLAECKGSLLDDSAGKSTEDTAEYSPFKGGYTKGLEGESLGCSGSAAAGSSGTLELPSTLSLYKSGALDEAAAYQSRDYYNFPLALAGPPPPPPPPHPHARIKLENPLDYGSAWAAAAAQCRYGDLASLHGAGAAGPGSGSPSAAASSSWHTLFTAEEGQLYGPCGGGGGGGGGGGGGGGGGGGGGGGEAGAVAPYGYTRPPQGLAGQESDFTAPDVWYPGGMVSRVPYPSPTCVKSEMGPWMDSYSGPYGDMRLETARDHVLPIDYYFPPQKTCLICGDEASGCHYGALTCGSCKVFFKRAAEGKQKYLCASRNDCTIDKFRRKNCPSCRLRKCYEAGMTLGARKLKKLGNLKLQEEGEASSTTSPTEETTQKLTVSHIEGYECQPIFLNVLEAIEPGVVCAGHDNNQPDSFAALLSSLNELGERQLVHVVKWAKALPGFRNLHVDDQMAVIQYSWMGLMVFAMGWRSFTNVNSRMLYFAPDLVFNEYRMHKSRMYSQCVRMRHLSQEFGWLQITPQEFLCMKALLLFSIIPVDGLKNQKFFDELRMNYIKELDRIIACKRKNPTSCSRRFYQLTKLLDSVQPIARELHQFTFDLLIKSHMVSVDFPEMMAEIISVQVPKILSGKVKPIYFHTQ
How it was run: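 Cells plated, 5 h at 37C/0% CO2; compound or DMSO pinned; 16 h at 37C; ONE-Glo added; luminescence measured after 30 min at room temperature. Reporter line: MDA-kb2 with MMTV-luciferase responsive to AR and GR.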

[8] = target: Androgen receptor (Homo sapiens) (UniProt P10275); experiment: qHTS assay to identify small molecule antagonists of the androgen receptor (AR) signaling pathway using the MDA cell line (AID 743042; note: nearly all actives have a fitted effect of over 55% in size)
How it was run: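 Antagonist mode: compounds plus R1881 agonist added to MDA-kb2 AR-luc cells, incubated 16 h at 37C. Luciferase reporter luminescence quantified, with multiplexed CellTiter-Fluor readout for cell viability.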

[9] = target: Androgen receptor (Homo sapiens) (UniProt P10275); experiment: qHTS assay to identify small molecule agonists of the androgen receptor (AR) signaling pathway (AID 743036; active = well fitted activation curve with a large enough effect in the signal ratio in the repeat runs, with a control signal flat, not every such curve was filed as active; the % refers to the signal ratio)
How it was run: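 Activation was read as beta-lactamase FRET signal from LiveBLAzer B/G substrate, added for 2 h at room temperature. Before that, GeneBLAzer AR-UAS-bla GripTite (HEK293) cells had 16 h compound exposure at 37C.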

| SMILES | Potency [1] | Potency [2] | Potency [3] | Potency [4] | Potency [5] | Potency [6] | Potency [7] | Potency [8] | outcome [9] |
| --- | --- | --- | --- | --- | --- | --- | --- | --- | --- |
| CN(c1nccc(=O)[nH]1)C1CCN(c2nc3ccccc3n2Cc2ccc(F)cc2)CC1 | inactive | inactive | inactive | inactive | inactive | inactive |  |  |  |
| O=C(Cl)c1c(Cl)cccc1Cl | inactive | inactive | inactive | inactive | inactive | inactive |  |  |  |
| CCCCOc1cc(C(=O)OCCN(CC)CC)ccc1N | inactive | 10.1 µM (active) | 2.54 µM (active) | 8.04 µM (active) | inactive | inactive |  |  |  |
| CCCC(C)C | inactive | inactive | inactive | inactive | inactive | inactive |  |  |  |
| C=C(C)C(=O)OCCN(C)C | inactive | inactive | inactive | inactive | inactive | inactive |  |  |  |
| CC(=O)Nc1ccc(/C=N/NC(N)=S)cc1 | inactive | inactive | inactive | inactive | inactive | inactive |  |  |  |
| CC(=O)c1c(C)c([N+](=O)[O-])c(C(C)(C)C)c([N+](=O)[O-])c1C | inactive | inactive | inactive | inactive | inactive | inactive |  |  |  |
| CN1CCC(OC(c2ccccc2)c2ccccc2)CC1 | inactive | 11.4 µM (active) | 12.7 µM (active) | 11.4 µM (active) | inactive | inactive |  |  |  |
| CC1(C)[C@H]2CC[C@]1(C)[C@H](O)C2 | inactive | inactive | inactive | inactive | inactive | inactive |  |  |  |
| COC(=O)C(C)=O | inactive | inactive | inactive | inactive | inactive | inactive |  |  |  |
| COCCCCCCCCOCCC[Si](C)(O[Si](C)(C)C)O[Si](C)(C)C | inactive | 5.45 µM (active) | 6.11 µM (active) | 6.11 µM (active) | 6.92 µM (active) | 21.7 µM (active) |  |  |  |
| CC1=CC(=O)/C(=C(/C)O)C(=O)O1 | inactive | inactive | inactive | inactive | inactive | inactive |  |  |  |
| COc1cc(C(C)(C)C)c(O)c(C(C)(C)C)c1 | inactive | 38.6 µM (active) | 27.3 µM (active) | 30.6 µM (active) | inactive | inactive |  |  |  |
| O=C(CC(=O)c1ccccc1)c1ccccc1 | inactive | 36.9 µM (active) | 26.2 µM (active) | 23.3 µM (active) | inactive | inactive |  |  |  |
| CCCCCCCCCCCCCCCCCBr | inactive | inactive | inactive | inactive | inactive | inactive |  |  |  |
| S=C(S)NCCNC(=S)S | inactive | inactive | inactive | inactive | inactive | inactive |  |  |  |

| SMILES | Potency [1] | Potency [2] | Potency [3] | Potency [4] | Potency [5] | Potency [6] | Potency [7] | Potency [8] | outcome [9] |
| --- | --- | --- | --- | --- | --- | --- | --- | --- | --- |
| CC/C(=C\C(=N/O)C(N)=O)C(C)[N+](=O)[O-] (stereo unspecified) | inactive | 30.6 µM (active) | 24.3 µM (active) | 30.6 µM (active) | inactive | inactive |  |  |  |
| CCCOc1ccc2nc(NC(=O)OC)[nH]c2c1 | inactive | 0.237 µM (active) | 0.237 µM (active) | 0.335 µM (active) | inactive | inactive | inactive | inactive |  |
| CC(C)(C)c1cc(CCC(=O)OCC(COC(=O)CCc2cc(C(C)(C)C)c(O)c(C(C)(C)C)c2)(COC(=O)CCc2cc(C(C)(C)C)c(O)c(C(C)(C)C)c2)COC(=O)CCc2cc(C(C)(C)C)c(O)c(C(C)(C)C)c2)cc(C(C)(C)C)c1O | inactive | inactive | inactive |  | inactive |  |  |  |  |
| N#CCc1cccc(C(F)(F)F)c1 | inactive | inactive | inactive | inactive | inactive | inactive |  |  |  |
| CN1CCN(C2=Nc3ccccc3Sc3ccc(Cl)cc32)CC1 | inactive | 8.41 µM (active) | 6.68 µM (active) | 10.6 µM (active) |  | inactive | inactive | inactive |  |
| Oc1ccc(C(O)CNCCCCCCNCC(O)c2ccc(O)c(O)c2)cc1O (stereo unspecified) | inactive | 26.6 µM (active) | 29.8 µM (active) |  | inactive |  |  |  |  |
| CC(C)(C)c1cc(CO)cc(C(C)(C)C)c1O | inactive | 31.2 µM (active) | 27.8 µM (active) | 22.1 µM (active) |  | inactive |  |  |  |
| CN(C)CC/C=C1\c2ccccc2COc2ccccc21 | inactive | 29.8 µM (active) | 26.6 µM (active) | 29.8 µM (active) |  | inactive | inactive | inactive | inactive |
| CCOC(=O)CC(C)C | inactive | inactive | inactive | inactive | inactive | inactive |  |  |  |
| CC(=O)OC/C=C/c1ccccc1 | inactive | inactive | inactive | inactive | inactive | inactive |  |  |  |
| O=C(NN1CCCC1)NS(=O)(=O)c1ccc(Cl)cc1 | inactive | inactive | inactive | inactive | inactive | inactive |  |  |  |
| CC(C)c1cccc(C(C)C)c1NC(=O)NS(=O)(=O)c1cc(C(C)(C)O)co1 | inactive | inactive | inactive | inactive | inactive | inactive |  |  |  |
| CC(=O)c1ccc2c(c1)[C@H](NC(=O)c1ccc(F)cc1)[C@@H](O)C(C)(C)O2 | inactive | inactive | inactive | inactive | inactive | inactive |  |  |  |
| CC(=O)O[C@H]1C[C@@H]2CC[C@@H]3[C@H](CC[C@@]4(C)[C@H]3C[C@H]([N+]3(C)CCCCC3)[C@@H]4OC(C)=O)[C@@]2(C)C[C@@H]1N1CCCCC1 | inactive | inactive | inactive | inactive | inactive | inactive |  |  |  |
| CCCCCCCCCCCCC(=O)O | inactive | inactive | inactive | inactive | inactive | inactive |  |  |  |
